The full list was thinned out, with hits kept by preference.
Pf Dd2 growth: qHTS Primary assay for Inhibitors of Plasmodium falciparum Dd2 growth in vitro | P. falciparum Dd2 growth, SYBR Green, 72 h | Potency, µM (titrated, usually from 28.9 µM), inactives show at the highest dose activity, negative = inhibition, usual class: inhibitors | 120,000 compounds, 4.3% hits | AID 1347417, 2020; active = well fitted inhibition curve with a large enough effect;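 note: plate controls were DMSO vehicle for no effect and reference drug for full effect; nearly all actives have a fitted effect of over 65% in size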
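Readout: SYBR Green fluorescence, 485 nm excitation, 535 nm emission, after ~16 h lysis at 37C. Before that, Dd2-infected red cells (2.5% hematocrit) grew 72 h with compound, 29 uM top final concentration.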
Active calls of the source: *; i = inactive; [ ] = dose if it differs, or a comment. Potency is the fitted concentration of half-maximal effect.

SMILES | Pf Dd2 growth
CCn1nccc1C(=O)N1CCC(c2nc(C3CCOCC3)no2)CC1 | 15%
N#Cc1cccc(NC(=O)CCn2ccn3nc4c(c3c2=O)CCCC4)c1 | i
CCOc1cc(CNC(=O)C2CCN(c3nc4ccccc4[nH]3)CC2)cc(OCC)c1OCC | 29%
CN(C)C[C@H]1O[C@H](Cc2cc(CN3CCOCC3)on2)CC[C@@H]1O | 1%[44.1 µM]
O=C(CCn1ccc(=O)[nH]c1=O)N1CCc2nc(-c3ccccc3)[nH]c2C1 | i
CCOc1cc(C(=O)N2CCc3c([nH]c4ccccc34)C2c2ccccc2)cc(OCC)c1OCC (configuration not stated) | 2µM*
NCC(=O)N1CCC2(CC1)CN(C(=O)Cc1ccc(Cl)cc1)CCO2 | 7%
O=C(Cc1ccsc1)Nc1ccc2c(N3CCCC3)ncnc2c1 | 5µM*
CC(C)C(=O)N1CCCC(c2nn(C)c(=O)n2C(C)C)C1 (configuration not stated) | -4%
Fc1ccc(-c2noc(-c3nnn4c3COC(c3ccc(Cl)cc3)C4)n2)cc1F (configuration not stated) | -4%
O=C(Cn1nc2c(cc1=O)CCCC2)N1CCN(Cc2ccccc2Cl)CC1 | -3%
COc1ccc(C)cc1NC(=O)C1CCN(C(=O)c2ncn3c2COC(c2ccc(F)cc2)C3)CC1 (configuration not stated) | -16%
CC(=O)Nc1ccc(CN2CCC3(CC2)NC(=O)c2ccccc2O3)cc1 | i
O=C(C1CC1)N1CCc2nc(C3CC3)nc(-c3ccc(Cl)cc3)c2C1 | -1%
CCOc1ccc(-c2nc(-c3nnn4c3COC(c3ccc(OC)cc3)C4)no2)cc1 (configuration not stated) | i
CC(Oc1ccccc1)C(=O)N1CC(Oc2cccc(-c3nc(-c4ccccc4)no3)c2)C1 (configuration not stated) | 0%[5.79 µM]
O=C(Cn1c(=O)oc2ccccc21)N[C@@H]1CCOC[C@H]1Oc1ccccn1 | 4%
O=C1NC2(CCCN(Cc3ccccn3)C2)COc2ccccc21 (configuration not stated) | 0.63µM*
CCCCCCN(CCC(=O)NCCC)C(=O)c1ccoc1 | -16%
COc1cc(F)cc(-c2cnc3[nH]cc(CC(=O)NCc4cccnc4)c3c2)c1 | i
COc1ccc(-c2nn(-c3ccccc3C)cc2CN(C)CCN2CCOCC2)cc1F | 11µM*
COc1ccccc1N1CCN(C(=O)c2cc(-c3ccccc3O)on2)CC1 | 10%
CC(=O)N[C@@H]1CN(C(=O)CCc2c[nH]c3ccccc23)C[C@H]1CO | 15%
CC(=O)N1CCc2[nH]cnc2C12CCN(C(=O)CCn1nnnc1C)CC2 | -10%
CSc1nc(NCCOC(C)=O)c(C#N)c(-c2ccc(C(C)(C)C)cc2)n1 | 10µM*
SMILES | Pf Dd2 growth
COc1ccc(NC(=O)O[C@@H]2CO[C@H]3[C@@H]2OC[C@@H]3NS(=O)(=O)c2ccccc2C#N)cc1 | i
O=C(O)C[C@@H]1CCN(C(=O)Nc2ccc(OC(F)(F)F)cc2)C[C@@H]1CCN1C[C@@H]2C[C@H](C1)c1cccc(=O)n1C2 | i
O=C(Nc1ccc2oc(-c3ccccc3)nc2c1)C1CCN(c2cnn(Cc3ccccc3)c(=O)c2)C1 (configuration not stated) | 2.5µM*
CCc1ccc(-c2cn3c(n2)sc2cc(C(=O)NCCC4=CCCCC4)ccc23)cc1 | i
O=C(NCCc1ccccc1)c1ccc2nc(CCc3ccccc3)oc2c1 | 50%
CCOC(=O)c1c(C)[nH]c(CCC(=O)NCc2ccc(F)cc2)c1C | -14%
COC(=O)c1cncc(N2CCCC3(CCC(=O)N(Cc4ccccc4)C3)C2)n1 (configuration not stated) | 6%
CCN(CC)CCOC(=O)c1ccc(NC(=O)CSc2cc(=O)n(CC)c3ccccc23)cc1 | 89%
CCc1nc(-c2c3n(c(=O)n(CC(=O)Nc4cccc(C)c4C)c2=O)CCCC3)no1 | -14%
CN1CCOC[C@H]2CCN(C(=O)c3cccs3)C[C@H]21 | i
Cc1ccc(CN2CCOc3ccc(C(=O)NCc4ccccc4F)cc3C2)o1 | i
COc1ccccc1C(=O)Nc1ccc(-c2nc3cc(C)cc(C)c3o2)cc1 | 3%
Cc1ccc(-n2nc3c(N4CCC(C(=O)NC5CCCCC5)CC4)nnc(C)c3c2C)cc1 | 10%
Cc1cc(C)c2oc(-c3ccc(NC(=O)c4cc(Br)ccc4Cl)cc3)nc2c1 | 10µM*
CCOc1cc(C2Sc3ccccc3NC3=C2C(=O)c2ccccc23)ccc1O (configuration not stated) | 11µM*
CCOc1ccc(-c2cccc3c2CCNC3)cc1C(N)=O | -4%
O=C(Nc1ccc2oc(-c3cccc(F)c3)nc2c1)c1ccc2ccccc2c1 | 1µM*
CCNC(=O)NC[C@H]1C[C@@H]2CCN1C[C@@H]2c1cc(-c2cccs2)nn1C | i
Cc1ccc(-n2c(C3CCN(C(=O)c4ccc(C)nc4)CC3)n[nH]c2=O)cc1 | -13%
CCOc1ccccc1CNC(=O)c1ccc2c(c1)sc1nc(-c3cccc(OC)c3)cn12 | 11µM*
COc1ccc(-c2cccc3c2CCNC3)cc1OC | 11µM*
COc1ccccc1N1CCN(C(=O)c2cc3ccc4ccc(C)[nH]c4c3n2)CC1 | 13µM*
CS(=O)(=O)c1ccc(-c2cnc([C@@H]3COCCN3Cc3ccc(Cl)cc3)[nH]2)cc1 | -5%[44.1 µM]
O=C(c1ccncc1)N1CCC(N2C(=O)C3(CCCCC3)C2c2ccncc2)CC1 (configuration not stated) | -5%
COc1ccc(-c2n[nH]c3c2CC(=O)N(CCOc2ccccc2)C3)cc1F | -16%[44.1 µM]
SMILES | Pf Dd2 growth
Cc1nnc(N2CC[C@H](N3CCOCC3)[C@H](CCC(=O)O)C2)c2ccccc12 | 11%
CC(=O)N1CCN(c2cncc(C(=O)N3CCOCC3)n2)CC(O)C1 (configuration not stated) | -4%
COc1cccc(CN2CCC3(COc4ccccc4C(=O)N3)C2)c1 (configuration not stated) | i
COc1ccc(CC(=O)N2CC[C@@H](CC(=O)O)[C@@H](CC3=NCCc4cc(OC)c(OC)cc43)C2)cc1 | -2%
COc1cccc(CN2CCCC3(COc4ccccc4C(=O)N3)C2)c1 (configuration not stated) | 11µM*
O=C(NCCc1cccs1)C1CCCN(c2cnn(Cc3ccccc3)c(=O)c2)C1 (configuration not stated) | -28%
N#Cc1cccnc1N1CCC(NC(=O)c2ccc3cccc(F)c3n2)CC1 | i
CCNC(=O)N1CCCC1c1noc(CCC(=O)NC2CC2)n1 (configuration not stated) | -12%
CS(=O)(=O)N1CCCC(C(=O)NCC2CCN(Cc3ccc(F)cc3)CC2)CCNC(=O)CC1 (configuration not stated) | 12%
Cc1ccc(-c2nnc([C@H]3CCN(Cc4ccc(CO)o4)C3)o2)cc1 | i
O=C1CCN(Cc2cccnc2)CCCC(C(=O)NC2CCCC2)CCN1 (configuration not stated) | -3%
COc1c(C)cccc1C(=O)N1CCC2(CC1)Nc1ccccc1NC2=O | -2%
